Our source for the growth values is PubChem BioAssay (NCI).

Molecules are shown by their SMILES. The panel holds about 83,000 compounds, 20% with a hit somewhere; the sample as a whole holds those more often.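 Cell lines were cultured in 96-well plates, exposed to a single compound concentration, and assessed for percent growth 48 hours later.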 Unmarked numbers belong to inactive results. Active and inactive are the calls of the source. The calls were made as follows: active = growth percent below 10; inactive = the rest.

Test systems include SR leukemia; RPMI-8226 leukemia; OVCAR-8 ovarian; OVCAR-5 ovarian; OVCAR-4 ovarian; SK-OV-3 ovarian; IGROV1 ovarian; OVCAR-3 ovarian; HS 578T breast; NCI/ADR-RES ovarian.
Common to all, as to assay: NCI-60 one-dose screen, 48 h (100 = growth as untreated, 0 = no growth, -100 = all killed)
Holding throughout (conditions): 10 µM unless noted

`Cc1nc(N2CCOCC2)sc1S(N)(=O)=O`: the growth with SR leukemia was 98.3%; in the assay on RPMI-8226 leukemia, 102%; in the assay on OVCAR-8 ovarian it was 103%; with OVCAR-5 ovarian it was 96.5%; in the assay with OVCAR-4 ovarian it was 112%; in the assay on SK-OV-3 ovarian it was 102%. The growth in the assay on IGROV1 ovarian is 99.4%; in the assay with OVCAR-3 ovarian, 102%; with HS 578T breast, 100%; in the assay with NCI/ADR-RES ovarian it was 102%.

With `CCN(CC)c1nc(SCc2ccccc2Cl)ncc1C`, the growth in the assay on SR leukemia was 95.6%; with RPMI-8226 leukemia it was 93.5%; in the assay on OVCAR-8 ovarian it was 104%; in the assay on OVCAR-5 ovarian it was 119%; with OVCAR-4 ovarian, 101%; in the assay on SK-OV-3 ovarian it was 113%. Besides, the growth in the assay on IGROV1 ovarian is 109%; in the assay on OVCAR-3 ovarian, 109%; in the assay on HS 578T breast it was 124%; in the assay with NCI/ADR-RES ovarian, 92.2%.

For the molecule `O=C(O)CNC1=C(Cl)C(=O)c2ccccc2C1=O`, the growth is 107% in the assay on SR leukemia; 87.4% in the assay on RPMI-8226 leukemia; 87.9% in the assay on OVCAR-8 ovarian; 118% in the assay on OVCAR-5 ovarian; 97% with OVCAR-4 ovarian; 114% with SK-OV-3 ovarian. Besides, the growth is 103% in the assay on IGROV1 ovarian, 97.5% with OVCAR-3 ovarian, 124% in the assay with HS 578T breast and 98.3% in the assay with NCI/ADR-RES ovarian.

As to `Cc1nc(-c2ccccc2)cc2c(O)c(C(=O)NN)[nH]c(=O)c12`, the growth with SR leukemia was 106%; in the assay with RPMI-8226 leukemia, 103%; with OVCAR-8 ovarian, 106%; in the assay with OVCAR-5 ovarian, 110%; in the assay on OVCAR-4 ovarian it was 112%; in the assay on SK-OV-3 ovarian, 103%. For the same molecule, the growth with IGROV1 ovarian is 7.89% (active); in the assay on OVCAR-3 ovarian it was 105%; with HS 578T breast, 109%; in the assay with NCI/ADR-RES ovarian, 118%.

Regarding `Cc1ccccc1NC(=O)c1sc2nc(C)c(C(=O)/C=C/c3ccccc3)cc2c1N`, the growth in the assay on SR leukemia is 24.4%; in the assay on RPMI-8226 leukemia it was -24.7% (active); with OVCAR-8 ovarian, 6.75% (active); in the assay with OVCAR-5 ovarian, 20.8%; with OVCAR-4 ovarian, 51.3%; in the assay on SK-OV-3 ovarian, 82%. The growth in the assay with IGROV1 ovarian is 10.3%; in the assay on OVCAR-3 ovarian, -5.72% (active); in the assay on HS 578T breast, 10% (active); in the assay with NCI/ADR-RES ovarian, 1.11% (active).

As for `Cc1ccc(S(=O)(=O)N2CCCC2CO)cc1` (stereo not given), the growth in the assay on SR leukemia is 112%; in the assay on RPMI-8226 leukemia it was 62.6%; in the assay with OVCAR-8 ovarian, 103%; with OVCAR-5 ovarian, 85.7%; with OVCAR-4 ovarian it was 93.5%; in the assay on SK-OV-3 ovarian, 102%. The growth in the assay with IGROV1 ovarian is 90.6%; with OVCAR-3 ovarian, 104%; in the assay on HS 578T breast, 79.5%; in the assay with NCI/ADR-RES ovarian, 56.7%.

Regarding `CN(C)CCNc1nc2c3cc(Cl)ccc3nn2c2ccccc12`, the growth in the assay with SR leukemia was 16.9%; in the assay with RPMI-8226 leukemia, 50.8%; in the assay on OVCAR-8 ovarian, 36.1%; with OVCAR-5 ovarian, 65.7%; in the assay with OVCAR-4 ovarian it was 55.6%; in the assay on SK-OV-3 ovarian, 57.4%. The growth in the assay with IGROV1 ovarian is 39.2%; in the assay with OVCAR-3 ovarian, 57.8%; in the assay on HS 578T breast it was 68.8%; in the assay on NCI/ADR-RES ovarian, 36.5%.

With `Cc1ccc(C(C(N)=O)C(C(N)=O)c2ccccc2)cc1` (stereo not given), the growth is 92% with SR leukemia; 95.4% in the assay with RPMI-8226 leukemia; 103% with OVCAR-8 ovarian; 114% in the assay on OVCAR-5 ovarian; 115% in the assay on OVCAR-4 ovarian; 114% in the assay with SK-OV-3 ovarian. The growth with IGROV1 ovarian was 105%; in the assay with OVCAR-3 ovarian, 114%; in the assay on HS 578T breast, 124%; in the assay on NCI/ADR-RES ovarian it was 122%.

In the case of `CNC(=O)c1c(NC(=O)c2ccc(C(F)(F)F)cc2)sc2c1CCC(=O)C2`, the growth in the assay with SR leukemia was 3.07% (active); in the assay with RPMI-8226 leukemia it was -27% (active); with OVCAR-8 ovarian, 14%; in the assay on OVCAR-5 ovarian, -44.7% (active); with OVCAR-4 ovarian, -81.5% (active); with SK-OV-3 ovarian it was 0.374% (active). Also, the growth with IGROV1 ovarian is -4.58% (active); in the assay on OVCAR-3 ovarian, -6.89% (active); with HS 578T breast it was 12.2%; with NCI/ADR-RES ovarian, -4.29% (active).

Regarding `CN1CCN(C(=O)OCc2ccc3c(Cl)cc(Cl)c(O)c3n2)CC1`, the growth in the assay on SR leukemia was 14%; in the assay with RPMI-8226 leukemia, 42%; with OVCAR-8 ovarian, 45.1%; in the assay on OVCAR-5 ovarian, 106%; in the assay with OVCAR-4 ovarian, 46.8%; in the assay on SK-OV-3 ovarian it was 88.7%. Also, the growth in the assay on IGROV1 ovarian was 56.6%; in the assay with OVCAR-3 ovarian, 50.9%; with HS 578T breast it was 80.2%; in the assay with NCI/ADR-RES ovarian, 15%.

On to `CCCCCC(=O)OCC(=O)O[C@@H]1C[C@]2(C(C)C)O[C@@]1(C)[C@@H]1CC[C@@H](C)[C@H]1[C@@H]2OC(=O)/C=C/c1ccccc1`, for which the growth with SR leukemia is 76.3%; with RPMI-8226 leukemia, 66.8%; in the assay on OVCAR-8 ovarian it was 19.9%; in the assay on OVCAR-5 ovarian, 112%; in the assay on OVCAR-4 ovarian, 75.7%; in the assay with SK-OV-3 ovarian, 87.9%. Moreover, the growth in the assay on IGROV1 ovarian is 86.7%; in the assay with OVCAR-3 ovarian it was 52.9%; in the assay on HS 578T breast, -15.5% (active); in the assay on NCI/ADR-RES ovarian, 21.7%.

As to `O=C(/C=C/c1cccs1)c1ccc(Cl)nc1`, the growth in the assay on SR leukemia was 82.5%; in the assay on RPMI-8226 leukemia, 4.19% (active); with OVCAR-8 ovarian, 99.3%; in the assay with OVCAR-5 ovarian it was 103%; with OVCAR-4 ovarian it was 104%; with SK-OV-3 ovarian, 95.7%. Besides, the growth is 107% with IGROV1 ovarian, 116% with OVCAR-3 ovarian, 105% in the assay with HS 578T breast and 108% with NCI/ADR-RES ovarian.

As to `CC1=Nc2cnc(Nc3ccc(OCCN4CCCC4)cc3)nc2Nc2ccccc21`, the growth in the assay with SR leukemia was 58.1%; with RPMI-8226 leukemia, 78%; in the assay with OVCAR-8 ovarian, 80.6%; in the assay on OVCAR-5 ovarian, 74%; in the assay with OVCAR-4 ovarian, 62.9%; with SK-OV-3 ovarian, 43.8%. In addition, the growth with IGROV1 ovarian was 23.1%; with OVCAR-3 ovarian it was 76.4%; in the assay on HS 578T breast it was 41.5%; in the assay on NCI/ADR-RES ovarian, 82.7%.

Consider `COc1ccc2[nH]cc(-c3nc(-c4c[nH]c5ccncc45)cs3)c2c1`, for which the growth in the assay on SR leukemia was 0.735% (active); in the assay on RPMI-8226 leukemia, -20% (active); with OVCAR-8 ovarian, 38.6%; with OVCAR-5 ovarian, 45.3%; in the assay on OVCAR-4 ovarian it was 47.3%; with SK-OV-3 ovarian, 86.3%. The growth is 64.7% with IGROV1 ovarian, -13.2% (active) with OVCAR-3 ovarian, 93.2% in the assay on HS 578T breast and 59.9% in the assay on NCI/ADR-RES ovarian.
